Results taken from PubChem BioAssay (NCI).
The panel holds about 83,000 compounds, 20% with a hit somewhere; the sample as a whole holds those more often.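 Note: values are percent growth. 100 is the growth of untreated cells, values between 100 and 0 indicate rising inhibition; between -100 and 0 indicates cell death.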 Activity calls are given as the source filed them. Rule for the calls: active = growth percent below 10; inactive = the rest.

What was measured:
Experiment in all cases: NCI-60 one-dose screen, 48 h (100 = growth as untreated, 0 = no growth, -100 = all killed)
[1] = test system: HCT-15 colon; details: 10 µM unless noted
[2] = test system: HT29 colon; details: 10 µM unless noted
[3] = test system: SNB-75 CNS; details: 10 µM unless noted
[4] = test system: SNB-19 CNS; details: 10 µM unless noted
[5] = test system: U251 CNS; details: 10 µM unless noted
[6] = test system: PC-3 prostate; details: 10 µM unless noted
[7] = test system: SK-MEL-5 melanoma; details: 10 µM unless noted
[8] = test system: UACC-62 melanoma; details: 10 µM unless noted
[9] = test system: LOX IMVI melanoma; details: 10 µM unless noted
[10] = test system: SK-MEL-28 melanoma; details: 10 µM unless noted
[11] = test system: SK-MEL-2 melanoma; details: 10 µM
[12] = test system: EKVX NSCLC; details: 10 µM unless noted
[13] = test system: SN12C renal; details: 10 µM unless noted
[14] = test system: UO-31 renal; details: 10 µM unless noted
[15] = test system: TK-10 renal; details: 10 µM unless noted
[16] = test system: A498 renal; details: 10 µM unless noted
[17] = test system: CCRF-CEM leukemia; details: 10 µM unless noted
[18] = test system: MOLT-4 leukemia; details: 10 µM unless noted
[19] = test system: ACHN renal; details: 10 µM unless noted
[20] = test system: CAKI-1 renal; details: 10 µM unless noted

Measured: growth

CC(=Nc1ccccc1)C1=C(O)C(Cc2ccccc2)NC1=O (centres undefined)
active: [1] 5.57% | [2] -0.116% | [6] 5.74% | [7] -43.3% | [16] -22.1% | [17] -10.9% | [18] 0.239%
inactive: [3] 19.1% | [4] 16.4% | [5] 15.5% | [8] 24.6% | [9] 18.5% | [10] 37.8% | [11] 26.9% | [12] 23.3% | [13] 36.6% | [14] 43.6% | [15] 54.2%

COc1ccc(C2CC(=O)c3c(O)c(OC)c(OC)c(OC)c3O2)cc1O (centres undefined)
inactive: [2] 101% | [3] 39.9% | [4] 36.9% | [5] 25.7% | [6] 31.2% | [7] 18.9% | [8] 35.2% | [9] 40.9% | [10] 52.9% | [11] 48.8% | [12] 50.4% | [13] 45.4% | [14] 51.6% | [15] 70.6% | [19] 40.4% | [17] 24.2% | [18] 22%
active: [1] 9.19%

COc1cc2c(c(OC)c1)C1c3ccccc3NC(=O)N1CC2 (centres undefined)
active: [2] 6.37% | [3] 7.13% | [16] -7.8%
inactive: [1] 18% | [4] 44.7% | [5] 16.8% | [6] 22.6% | [7] 15.7% | [8] 15.6% | [9] 41.3% | [10] 49.8% | [12] 42.1% | [13] 39% | [14] 36.8% | [15] 49.5% | [19] 44.9% | [20] 34.3% | [17] 10.7% | [18] 30.6%

CCCS(=O)(=O)Nc1ccc(F)c(C(=O)c2c[nH]c3ncc(-c4ccc(Cl)cc4)cc23)c1F
active: [2] 4.44% | [3] 8.13% | [8] -22.6% | [10] 1.65% | [16] -1.82%
inactive: [1] 28.4% | [4] 40.4% | [5] 18.5% | [6] 21.8% | [7] 15.9% | [9] 16.5% | [12] 43.1% | [13] 49.6% | [14] 19.5% | [15] 23.8% | [19] 24.4% | [20] 12.1% | [17] 26.9% | [18] 15.6%

COc1cc2c(cc1O)c(=O)n(CCN(C)C)c1c3cc4c(cc3ncc21)OCO4
active: [1] 2.84% | [2] 8.08% | [3] -37.2% | [4] -0.441% | [5] -49% | [6] -9.82% | [7] -50.9% | [8] -54.2% | [9] -56.3% | [10] -7.55% | [12] 9.22% | [13] -5.86% | [14] -46.8% | [15] -45.5% | [19] -61.8% | [20] -10.2% | [16] -59.8% | [17] -11.3% | [18] -15.9%

Cn1cc(-c2ccc(F)c(C(F)(F)F)c2)nc1C1CCN(c2ncnc3[nH]ncc23)CC1
inactive: [1] 70% | [2] 60.8% | [4] 52.5% | [5] 48% | [6] 71% | [7] 95.1% | [8] 75.7% | [9] 69.4% | [10] 86.2% | [12] 88% | [13] 63.7% | [14] 63.8% | [15] 66.6% | [19] 73.4% | [20] 62.2% | [16] 66.5% | [17] 72.4% | [18] 65.5%
active: [3] -15%

O=C(Nc1nc2cccc(-c3ccc(CN4CCS(=O)(=O)CC4)cc3)n2n1)C1CC1
inactive: [1] 94.7% | [2] 65.4% | [3] 90.3% | [4] 48% | [5] 65.3% | [6] 76.9% | [7] 74.6% | [8] 87.6% | [9] 60.4% | [10] 90.2% | [12] 106% | [13] 76.8% | [14] 75.3% | [15] 66.3% | [19] 93.6% | [20] 88.4% | [16] 60.8% | [17] 30.9% | [18] 41%

COc1cc2c(cc1OCCCCCN1CCN(c3ncnc4ccccc34)CC1)N=CC1CCCN1C2=O (centres undefined)
active: [1] 0.198% | [2] 8.89% | [3] -50.2% | [5] 2.18% | [6] -38.6% | [7] -80.6% | [8] -90.4% | [9] -49.2% | [10] -14.6% | [11] 1.29% | [12] -41.5% | [13] 1.92% | [15] -21.4% | [19] 1.61% | [20] -18.1% | [17] -37.2% | [18] 0.399%
inactive: [4] 12.6%
